Assay results published in PubChem BioAssay.
This is one part of the list. Active and inactive are the calls of the source.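 Rule for the calls, unless noted: active = mean inhibition over 43.08%, the solvent-only control mean plus 3 SD; inactive = the rest.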

How the values were obtained:
[1] = biological target: Nuclear receptor coactivator 3 (Homo sapiens) (UniProt Q9Y6Q9); assay: SRC3 coactivator transcriptional activity inhibitors, confirmation, cell-based, luminescence, quadruplicate (AID 588792); conditions: HEK293 GAL4-SRC3 luciferase reporter, at 3.6 µM, active compounds read high;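 note: 0% = DMSO treated cells and 100% = gossypol at 36 µM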
[2] = system: transactivating tegument protein VP16 (Human herpesvirus 1), Gal4-VP16 luciferase reporter; assay: VP16 transactivation inhibitors, counter-screen for SRC3 inhibitor project, cell-based, luminescence, high throughput (AID 588794; in the data active = inhibition above about 30%); conditions: mammalian cells, VP16-driven luciferase reporter luminescence; at 3.6 µM; active compounds read high
[3] = biological target: Nuclear receptor coactivator 1 (Homo sapiens) (UniProt Q15788); assay: SRC1 coactivator transcriptional activity inhibitors, confirmation, cell-based, luminescence, quadruplicate (AID 588820;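 active = mean inhibition above 46.68%, the untreated control wells mean plus 3 SD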;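 note: 0% = DMSO wells and 100% = gossypol 36 µM treated wells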); conditions: HEK293 GAL4-SRC1 luciferase reporter, at 3.6 µM, active compounds read high
[4] = VP16 transactivation inhibitors, counter-screen for SRC1 inhibitor project, cell-based, luminescence, high throughput (AID 588824; in the data active = inhibition above about 25%); conditions: cell-based VP16 transactivation luciferase luminescence; at 3.6 µM; active compounds read high
[5] = system: transactivating tegument protein VP16 (Human herpesvirus 1); assay: VP16 transactivation reporter inhibitors, counter-screen for SRC2 inhibitor project, cell-based, luminescence, single concentration (AID 652007; in the data active = inhibition above about 36%); conditions: cell-based VP16 transactivation luciferase reporter, at 8.9 µM, active compounds read high
[6] = biological target: Nuclear receptor coactivator 2 (Homo sapiens) (UniProt Q15596); assay: SRC2 coactivator transcriptional activity inhibitors, confirmation, cell-based, luminescence, HEK293, triplicate (AID 652008;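 active = mean inhibition above 46.5%, the solvent-only control mean plus 3 SD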;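 note: 0% = DMSO-treated cells and 100% = Gossypol at 36 µM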); conditions: HEK293 GAL4-SRC2 luciferase reporter, at 8.9 µM, active compounds read high
[7] = Gal4-VP16 luciferase reporter inhibitors, counter-screen for COUP-TFII antagonist project, cell-based, luminescence, HEK293 (AID 687007; in the data active = inhibition above about 13%); conditions: at 8.5 µM, active compounds read high
[8] = biological target: COUP transcription factor 2 (Homo sapiens) (UniProt P24468); assay: NR2F2 transcriptional activity inhibitors, confirmation, cell-based, luciferase reporter, HEK293, triplicate (AID 687008;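 active = mean inhibition over three repeats above a set limit taken from the earlier primary screen, cut at about 38% in these data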;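 note: 100% = cells given the luciferase reporter alone without the COUP-TF2 vector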); conditions: HEK293 NGFI-A luciferase reporter, luminescence; at 8.5 µM; active compounds read high

Measured: inhibition

Nuclear receptor coactivator 2 (Homo sapiens), sequence (Q15596 whole entry, looked up, the tested form may be a part): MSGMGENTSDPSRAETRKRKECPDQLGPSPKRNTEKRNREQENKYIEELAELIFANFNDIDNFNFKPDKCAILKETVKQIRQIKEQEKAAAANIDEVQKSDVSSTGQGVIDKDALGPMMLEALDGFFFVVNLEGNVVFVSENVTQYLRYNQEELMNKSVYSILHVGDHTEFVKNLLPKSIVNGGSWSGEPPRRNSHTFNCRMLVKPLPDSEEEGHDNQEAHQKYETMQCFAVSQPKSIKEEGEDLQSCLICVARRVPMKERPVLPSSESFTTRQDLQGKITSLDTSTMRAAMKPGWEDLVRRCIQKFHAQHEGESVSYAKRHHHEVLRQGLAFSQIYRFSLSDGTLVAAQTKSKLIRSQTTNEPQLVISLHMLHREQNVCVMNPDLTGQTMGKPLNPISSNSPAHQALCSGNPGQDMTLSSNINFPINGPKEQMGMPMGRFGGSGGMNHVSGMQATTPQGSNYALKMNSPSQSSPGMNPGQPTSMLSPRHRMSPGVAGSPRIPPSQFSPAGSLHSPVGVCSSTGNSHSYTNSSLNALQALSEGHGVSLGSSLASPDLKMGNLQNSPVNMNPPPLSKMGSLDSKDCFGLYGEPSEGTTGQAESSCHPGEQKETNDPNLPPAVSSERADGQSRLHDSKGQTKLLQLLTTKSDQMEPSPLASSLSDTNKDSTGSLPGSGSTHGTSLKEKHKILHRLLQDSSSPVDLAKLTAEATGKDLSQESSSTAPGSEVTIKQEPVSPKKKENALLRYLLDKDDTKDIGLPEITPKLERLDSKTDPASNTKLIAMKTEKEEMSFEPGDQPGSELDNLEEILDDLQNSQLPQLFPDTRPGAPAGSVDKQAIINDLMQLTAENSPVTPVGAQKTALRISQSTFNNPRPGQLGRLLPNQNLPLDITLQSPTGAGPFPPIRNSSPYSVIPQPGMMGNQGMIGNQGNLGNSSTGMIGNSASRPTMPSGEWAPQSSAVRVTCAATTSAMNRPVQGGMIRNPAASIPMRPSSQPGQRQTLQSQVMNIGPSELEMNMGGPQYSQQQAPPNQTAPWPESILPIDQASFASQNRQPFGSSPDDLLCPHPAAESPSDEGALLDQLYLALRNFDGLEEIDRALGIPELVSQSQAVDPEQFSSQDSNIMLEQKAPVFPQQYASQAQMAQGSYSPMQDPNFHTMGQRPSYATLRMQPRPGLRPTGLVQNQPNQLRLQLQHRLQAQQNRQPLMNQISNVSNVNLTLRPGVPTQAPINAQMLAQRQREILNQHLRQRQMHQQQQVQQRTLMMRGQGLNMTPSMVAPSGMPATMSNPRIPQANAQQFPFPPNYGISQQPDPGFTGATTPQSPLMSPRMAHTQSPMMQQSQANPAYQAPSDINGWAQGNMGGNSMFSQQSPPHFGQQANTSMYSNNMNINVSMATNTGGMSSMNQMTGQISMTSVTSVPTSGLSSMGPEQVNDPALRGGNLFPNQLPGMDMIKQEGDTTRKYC
Nuclear receptor coactivator 3 (Homo sapiens), sequence (Q9Y6Q9 whole entry, looked up, the tested form may be a part): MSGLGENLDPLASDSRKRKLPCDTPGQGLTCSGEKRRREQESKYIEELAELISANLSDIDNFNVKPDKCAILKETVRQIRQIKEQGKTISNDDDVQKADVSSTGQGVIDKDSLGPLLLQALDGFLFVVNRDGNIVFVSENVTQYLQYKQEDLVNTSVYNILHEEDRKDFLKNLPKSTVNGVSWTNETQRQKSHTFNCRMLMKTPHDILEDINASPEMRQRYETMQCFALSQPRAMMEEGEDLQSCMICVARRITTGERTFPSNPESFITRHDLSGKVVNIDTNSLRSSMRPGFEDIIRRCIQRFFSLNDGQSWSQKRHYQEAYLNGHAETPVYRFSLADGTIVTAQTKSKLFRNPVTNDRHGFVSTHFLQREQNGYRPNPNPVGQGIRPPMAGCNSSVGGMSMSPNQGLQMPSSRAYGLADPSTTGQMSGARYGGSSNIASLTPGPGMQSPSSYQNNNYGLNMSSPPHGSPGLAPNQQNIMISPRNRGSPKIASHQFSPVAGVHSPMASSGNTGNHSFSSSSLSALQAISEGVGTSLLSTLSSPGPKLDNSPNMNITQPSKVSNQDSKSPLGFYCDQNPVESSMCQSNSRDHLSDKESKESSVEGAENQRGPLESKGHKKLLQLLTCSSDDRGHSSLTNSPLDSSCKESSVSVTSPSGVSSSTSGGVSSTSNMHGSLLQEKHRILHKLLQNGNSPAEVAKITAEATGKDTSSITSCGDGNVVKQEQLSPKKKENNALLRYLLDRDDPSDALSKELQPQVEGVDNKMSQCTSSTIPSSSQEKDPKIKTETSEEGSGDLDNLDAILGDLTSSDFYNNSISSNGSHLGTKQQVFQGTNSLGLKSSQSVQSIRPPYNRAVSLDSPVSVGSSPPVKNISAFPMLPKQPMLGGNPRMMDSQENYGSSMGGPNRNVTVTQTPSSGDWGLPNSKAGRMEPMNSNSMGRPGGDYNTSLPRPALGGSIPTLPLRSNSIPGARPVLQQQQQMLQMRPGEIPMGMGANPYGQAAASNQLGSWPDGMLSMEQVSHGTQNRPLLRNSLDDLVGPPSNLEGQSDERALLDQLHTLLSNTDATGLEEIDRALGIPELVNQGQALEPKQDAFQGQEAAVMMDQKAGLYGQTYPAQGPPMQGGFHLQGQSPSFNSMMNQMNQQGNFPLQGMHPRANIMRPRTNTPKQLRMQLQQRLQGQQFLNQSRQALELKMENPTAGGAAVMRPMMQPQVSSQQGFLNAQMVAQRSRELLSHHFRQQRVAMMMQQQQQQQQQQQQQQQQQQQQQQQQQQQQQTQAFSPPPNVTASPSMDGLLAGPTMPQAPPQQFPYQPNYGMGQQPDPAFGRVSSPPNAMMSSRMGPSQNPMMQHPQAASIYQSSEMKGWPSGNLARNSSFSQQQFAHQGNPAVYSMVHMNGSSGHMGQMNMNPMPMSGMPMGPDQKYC
Nuclear receptor coactivator 1 (Homo sapiens), sequence (Q15788 whole entry, looked up, the tested form may be a part): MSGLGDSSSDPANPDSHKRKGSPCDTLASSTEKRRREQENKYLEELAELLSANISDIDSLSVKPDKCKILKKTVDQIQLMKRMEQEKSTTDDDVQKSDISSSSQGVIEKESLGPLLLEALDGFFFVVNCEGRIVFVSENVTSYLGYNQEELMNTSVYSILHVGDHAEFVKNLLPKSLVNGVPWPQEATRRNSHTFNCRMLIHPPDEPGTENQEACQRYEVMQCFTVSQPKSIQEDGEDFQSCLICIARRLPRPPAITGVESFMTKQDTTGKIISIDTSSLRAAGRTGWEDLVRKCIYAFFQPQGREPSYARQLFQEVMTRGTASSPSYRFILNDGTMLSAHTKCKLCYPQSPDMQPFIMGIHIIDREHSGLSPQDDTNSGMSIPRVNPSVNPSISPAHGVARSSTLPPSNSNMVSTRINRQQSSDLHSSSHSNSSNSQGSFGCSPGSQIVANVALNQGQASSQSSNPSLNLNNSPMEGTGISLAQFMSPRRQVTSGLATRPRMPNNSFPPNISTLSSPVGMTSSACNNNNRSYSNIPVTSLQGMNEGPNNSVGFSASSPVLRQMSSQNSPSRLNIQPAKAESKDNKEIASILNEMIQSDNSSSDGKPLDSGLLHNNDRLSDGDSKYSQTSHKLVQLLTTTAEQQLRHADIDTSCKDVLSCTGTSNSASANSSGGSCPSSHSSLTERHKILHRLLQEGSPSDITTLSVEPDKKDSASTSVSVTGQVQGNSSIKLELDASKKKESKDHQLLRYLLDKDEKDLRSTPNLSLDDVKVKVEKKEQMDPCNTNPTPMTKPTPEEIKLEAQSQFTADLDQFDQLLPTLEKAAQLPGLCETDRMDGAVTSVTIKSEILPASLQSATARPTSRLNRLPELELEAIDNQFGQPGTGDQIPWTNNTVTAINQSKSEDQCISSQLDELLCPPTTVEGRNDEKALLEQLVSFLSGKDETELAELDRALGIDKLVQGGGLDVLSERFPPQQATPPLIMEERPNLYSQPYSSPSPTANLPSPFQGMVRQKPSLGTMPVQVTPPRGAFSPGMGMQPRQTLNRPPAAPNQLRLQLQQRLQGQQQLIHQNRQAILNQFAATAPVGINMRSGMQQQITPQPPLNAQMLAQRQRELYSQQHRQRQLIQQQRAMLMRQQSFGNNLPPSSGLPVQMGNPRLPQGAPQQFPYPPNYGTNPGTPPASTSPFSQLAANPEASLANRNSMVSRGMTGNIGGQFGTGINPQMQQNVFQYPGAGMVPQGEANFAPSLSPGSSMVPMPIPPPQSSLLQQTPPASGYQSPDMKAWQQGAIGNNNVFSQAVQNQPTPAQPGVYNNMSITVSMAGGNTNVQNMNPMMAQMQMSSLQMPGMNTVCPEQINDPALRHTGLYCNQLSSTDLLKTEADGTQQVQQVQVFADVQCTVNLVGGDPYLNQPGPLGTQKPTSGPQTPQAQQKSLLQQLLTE
COUP transcription factor 2 (Homo sapiens), sequence (P24468 whole entry, looked up): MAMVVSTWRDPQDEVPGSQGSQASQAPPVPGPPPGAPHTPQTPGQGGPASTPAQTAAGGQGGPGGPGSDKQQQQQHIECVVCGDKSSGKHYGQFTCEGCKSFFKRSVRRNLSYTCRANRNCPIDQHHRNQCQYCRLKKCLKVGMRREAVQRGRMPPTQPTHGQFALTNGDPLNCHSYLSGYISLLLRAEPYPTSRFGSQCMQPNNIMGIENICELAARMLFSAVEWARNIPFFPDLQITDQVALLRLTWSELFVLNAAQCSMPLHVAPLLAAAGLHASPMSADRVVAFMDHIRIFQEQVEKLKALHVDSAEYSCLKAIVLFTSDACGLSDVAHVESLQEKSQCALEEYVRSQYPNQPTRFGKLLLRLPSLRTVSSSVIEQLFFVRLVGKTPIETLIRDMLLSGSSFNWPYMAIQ

CC1(C)Cc2c(ccc3ccccc23)C(=O)N1
active: [1] 55.7% | [2] 37.2% | [3] 55%
inactive: [4] 23.7% | [5] -22.7% | [6] 32.1%

O=[N+]([O-])c1ccc2ncnc(Nc3ccc4c(c3)OCCO4)c2c1
inactive: [5] 3.91% | [6] 28.4%
active: [1] 57.9% | [2] 44.4% | [3] 59.8% | [4] 33.3%

O=C(Nc1ccc(C(=O)N2CCOCC2)cc1)Nc1cccc(C(F)(F)F)c1
inactive: [5] -0.39% | [6] 36.4%
active: [1] 66.9% | [2] 43.2% | [3] 64.3% | [4] 38.8%

CC(=C/c1ccccc1)/C=N/n1c(-c2ccncc2)n[nH]c1=S
inactive: [5] 6.14% | [6] 45%
active: [1] 71.2% | [2] 45.2% | [3] 66.1% | [4] 51.6%

Cc1ccc(C(=O)Nc2cnc3ccccc3c2)cc1
inactive: [2] 9.25% | [3] -70.2% | [4] 23.4%
active: [1] 44.4% | [5] 50.7% | [6] 84.9%

O=C(CCCN1C(=O)/C(=C/c2ccccc2Cl)SC1=S)NNC(=O)c1ccc(Cl)cc1Cl
active: [1] 55% | [2] 32.6% | [4] 33% | [5] 76.7% | [6] 92.4%
inactive: [3] 37.1%

COc1cc(SC)ccc1C(=O)Nc1nc(C)cs1
active: [5] 50.1% | [6] 75.4% | [7] 46.4% | [8] 69.1%
inactive: [1] 15.6% | [2] 15.1% | [3] -68.3% | [4] 14.8%
